The supplement of paper PMC13380429

Test system: Vero E6 infected with SARS-CoV-2
Assay: inhibition of SARS-CoV-2 cytopathic effect; higher = more antiviral protection, active = above 15
Conditions: 48 h

Measured: inhibition of SARS-CoV-2 cytopathic effect

COc1ccc(CCN(C)CCCC(C#N)(c2cc(OC)c(OC)c(OC)c2)C(C)C)cc1OC (stereo not given) [gallopamil]
inactive: 1 nM -0.29% | 8.33 nM 0.76% | 100 nM -0.41% | 833.33 nM 0.33% | 10000 nM -2.43%

COc1cc2c(NC3CCN(C)CC3)nc(N3CCCN(C)CC3)nc2cc1OCCCN(C)C
inactive: 1 nM 2.93% | 8.33 nM 3.22% | 100 nM 3.09% | 833.33 nM 3.57% | 10000 nM 4.51%

CN1CCC(COc2cnc(-c3cccc(Cn4nc(-c5cccc(C#N)c5)ccc4=O)c3)nc2)CC1
inactive: 1 nM 1% | 8.33 nM 1.71% | 100 nM 1.4% | 833.33 nM 2.63% | 10000 nM 9.19%

NC1=NC(=O)N([C@H]2C[C@H](O)[C@@H](CO)O2)CN1
inactive: 1 nM -1.14% | 8.33 nM -2.12% | 100 nM 0.08% | 833.33 nM 0.71% | 10000 nM -0.27%

CC(C)(O)CS(=O)(=O)Nc1ccc2c(c1)CCN(C(=O)COc1cccnc1)C2 [Nampt-IN-1]
inactive: 1 nM -1.96% | 8.33 nM -2.55% | 100 nM -5.64% | 833.33 nM -15.6% | 10000 nM -25.6%

CCOC(=O)[N-]c1c[n+](N2CCOCC2)no1 [molsidomine]
inactive: 1 nM -0.39% | 8.33 nM 1.12% | 100 nM 2.15% | 833.33 nM 1.58% | 10000 nM -0.19%

O=C(O[C@@H]1Cc2c(O)cc(O)cc2O[C@@H]1c1cc(O)c(O)c(O)c1)c1cc(O)c(O)c(O)c1 [epigallocatechin-gallate-(-)]
inactive: 1 nM -3.81% | 8.33 nM 2.17% | 100 nM 0.79% | 833.33 nM 1.05% | 10000 nM 0.98%
